We go through 9 compounds from paper PMC7826789 (International Journal of Molecular Sciences, 2021).

The test system of the first assay is NUAK1.
With `Cc1nc(Nc2cnn(C3CCNCC3)c2)nc2c1N(C)C(=O)c1cc3ccccc3cc1N2C` [HTH-01-015], the Kinases covered result is on record as “NUAK1”.

In the case of `CCC(=O)Nc1cccc(Oc2nc(Nc3ccc(N4CCN(C)CC4)cc3OC)ncc2Cl)c1` [WZ4003], the Kinases covered result is “NUAK1”.

For `CN1C(=O)c2ccccc2N(C)c2nc(Nc3cnn(C4CCNCC4)c3)ncc21` [XMD-17-51], the Kinases covered result is on record as “NUAK1”.

The subject of the next assay is PDGFRA.
As for `COc1cc2ncn(-c3cc(O[C@H](C)c4ccccc4Cl)c(C(N)=O)s3)c2cc1OC` [GSK237701A], the Kinases covered result is reported as “PDGFRA”.

For the compound `O=C(Nc1ccccc1)Nc1cccc(Oc2ccc3nccn3n2)c1` [TPKI-39], the Kinases covered entry is “PDGFRA”.

`Cn1ccc2ncnc(Oc3ccc(NC(=O)Nc4ccccc4)cc3)c21` [TPKI-69]: the Kinases covered entry is given as “PDGFRA”.

For `Cc1cnc(N)c(/C=C/c2cncc(C(=O)NCCc3ccc(Cl)cc3Cl)c2)c1` [GSK190937], the Kinases covered entry is given as “PDGFRA”.

Take `Nc1ncnc2occ(-c3ccc(NC(=O)Nc4cc(C(F)(F)F)ccc4F)cc3)c12` [GW770249X]: the Kinases covered result was “PDGFRA”.

As for `COc1cc2nccc(Nc3ccc(OCc4ccc(NC(C)=O)cc4)cc3)c2cc1OC` [GW440135], the Kinases covered entry was “PDGFRA”.
